PubChem BioAssay (NCATS)
Where “and” joins values, the source holds several entries; their conditions need not be identical. Identical values can stand only once. Inconclusive results are not listed. Calls of active or inactive are those of the source. Calls follow the shape of the dose curve; as a rule, active = well fitted curve in the direction sought with a large enough effect; inconclusive = small, poorly fitted or top-dose-only effect, or another doubt; inactive = no such curve, though single readings can be large; an effect the other way counts as inactive or inconclusive.

Key:
[1] = target: Cellular tumor antigen p53 (Homo sapiens) (UniProt P04637); assay: Primary qHTS for small molecule compounds that upregulate eGFP-tagged delta133p53alpha (in N-terminal) cells. (AID 2060322); conditions: NCI-H358 eGFP-delta133p53alpha fluorescence, 24 h; activation: stronger effect = higher value; also: nearly all actives have a fitted effect of over 75% in size;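 as to activation: series mostly up to about 56 µM; 0% = DMSO vehicle and 100% = reference activator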
How it was run: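 NCI-H358 cells pre-induced 24 h with 10 ng/ml doxycycline to express N-terminal eGFP-delta133p53alpha, then dosed 24 h at 37C without doxycycline; fixed, Hoechst-stained, GFP intensity by laser scanning cytometry, normalized to DMSO (0%) and 57.5 uM 5-azacytidine (100%).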

[2] = BET inhibitor-based combinations targeting novel dependencies in MECOM-rearranged (r) AML: SET-2 cell line (AID 2202231); conditions: SET-2 AML cells viability, CellTiter-Glo luminescence, 48 h; viability: stronger effect = lower value, concentration not given here; also: nearly all actives have a fitted effect of over 35% in size;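 as to viability: plate controls were DMSO treated cells for no effect and wells without cells for full effect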
How it was run: (§1)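 Readout: CellTiter-Glo luminescence. Exposure: 48 h, 11 concentrations, 500 cells/well. Metric: AUC and within-line Z-AUC after DMSO/empty-well normalization.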

[3] = BET inhibitor-based combinations targeting novel dependencies in MECOM-rearranged (r) AML: OCI-AML3 cell line (AID 2202232); conditions: Potency: OCI-AML3 viability; also: nearly all actives have a fitted effect of over 35% in size;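 as to viability (% of control): series mostly up to about 46 µM; plate controls were DMSO vehicle wells for no effect and wells without cells for full effect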
How it was run: as §1

[4] = BET inhibitor-based combinations targeting novel dependencies in MECOM-rearranged (r) AML: MV-4-11 cell line (AID 2202233); also: nearly all actives have a fitted effect of over 45% in size;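 as to viability, % of control: plate controls were DMSO for no effect and blank wells for full effect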
How it was run: (§2)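 Seeding density was 500 cells/well, and drug exposure lasted 48 hr under standard culture conditions. Read-out used CellTiter-Glo reagent with a 15 min room-temperature incubation before luminescence measurement; AUC and Z-AUC summarize the normalized responses.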

[5] = BET inhibitor-based combinations targeting novel dependencies in MECOM-rearranged (r) AML: HNT-34 cell line (AID 2202234); also: nearly all actives have a fitted effect of over 35% in size;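 as to viability (% of control): plate controls were vehicle wells for no effect and cell-free wells for full effect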
How it was run: as §2

[6] = BET inhibitor-based combinations targeting novel dependencies in MECOM-rearranged (r) AML: UCSD-AML1 cell line (AID 2202235); also: nearly all actives have a fitted effect of over 40% in size;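 as to viability (% of control): series mostly up to about 46 µM; plate controls were DMSO vehicle wells for no effect and blank wells for full effect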
How it was run: as §2

[7] = BET inhibitor-based combinations targeting novel dependencies in MECOM-rearranged (r) AML: AML-191 cell line (AID 2202236; also: nearly all actives have a fitted effect of over 35% in size;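 as to viability (% of control): plate controls were vehicle wells for no effect and wells without cells for full effect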)
How it was run: as §1

[8] = BET inhibitor-based combinations targeting novel dependencies in MECOM-rearranged (r) AML: AML-194 cell line (AID 2202237; also: nearly all actives have a fitted effect of over 40% in size;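 as to viability (% of control): plate controls were vehicle wells for no effect and wells without cells for full effect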)
How it was run: as §1
Potency is read from the fitted curve at half-maximal effect.

Cellular tumor antigen p53 (Homo sapiens), sequence (P04637 whole entry, looked up): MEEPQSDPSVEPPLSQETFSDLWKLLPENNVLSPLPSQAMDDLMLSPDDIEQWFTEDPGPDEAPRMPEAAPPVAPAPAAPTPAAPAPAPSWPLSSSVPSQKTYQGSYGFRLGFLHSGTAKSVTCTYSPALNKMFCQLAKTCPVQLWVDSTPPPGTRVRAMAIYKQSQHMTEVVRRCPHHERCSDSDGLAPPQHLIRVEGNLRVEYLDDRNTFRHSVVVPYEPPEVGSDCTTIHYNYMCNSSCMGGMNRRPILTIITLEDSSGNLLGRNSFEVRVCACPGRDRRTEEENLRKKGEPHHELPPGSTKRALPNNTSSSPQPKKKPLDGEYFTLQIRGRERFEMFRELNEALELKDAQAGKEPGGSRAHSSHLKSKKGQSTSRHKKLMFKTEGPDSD

CCOC(=O)[C@H](CCc1ccccc1)N[C@@H](C)C(=O)N1CCC[C@H]1C(=O)O
inactive: activation [1] 0% | viability [2] 92.2% | Potency [3] | Potency [4] | Potency [5] | Potency [6] | Potency [7] | Potency [8]

O=c1oc2c(O)c(O)cc3c(=O)oc4c(O)c(O)cc1c4c23
inactive: activation [1] -6.69% and -19.7% | viability [2] 113% | Potency [3] | Potency [4] | Potency [5] | Potency [6] | Potency [7] | Potency [8]

CN1CC[C@@H](c2c(O)cc(O)c3c(=O)cc(-c4ccccc4Cl)oc23)[C@@H](O)C1
active: Potency [1] 0.217 µM | Potency [2] 0.525 µM | Potency [3] 0.263 µM | Potency [4] 0.468 µM | Potency [5] 0.468 µM | Potency [6] 0.417 µM | Potency [7] 0.372 µM | Potency [8] 0.417 µM

CC(N[C@H]1CCCC[C@H]1NC(=O)c1ccc(Cl)cc1)c1cccc2ccccc12 (stereo not given in full)
active: Potency [2] 26.3 µM | Potency [3] 16.6 µM | Potency [4] 13.2 µM | Potency [5] 11.8 µM | Potency [6] 11.8 µM | Potency [7] 11.8 µM | Potency [8] 8.33 µM
inactive: activation [1] 3.01%

CCCc1nc(C(C)(C)O)c(C(=O)O)n1Cc1ccc(-c2ccccc2-c2nn[nH]n2)cc1
inactive: activation [1] -5.2% | viability [2] 116% | Potency [3] | Potency [4] | Potency [5] | Potency [6] | Potency [7] | Potency [8]

Cn1cnc(=N)c2[nH]cnc21
inactive: activation [1] 10.7% | viability [2] 111% | Potency [3] | Potency [4] | Potency [5] | Potency [6] | Potency [7] | Potency [8]

O=S(=O)(O)CCSSCCS(=O)(=O)O
inactive: activation [1] -2.01% | viability [2] 104% | Potency [3] | Potency [4] | Potency [5] | Potency [6] | Potency [7] | Potency [8]

Cc1cnc(C(=O)O)c[n+]1[O-]
inactive: activation [1] -19.2% | viability [2] 122% | Potency [3] | Potency [4] | Potency [5] | Potency [6] | Potency [7] | Potency [8]

CN(CC(=O)N(Cc1ccc(C2CCCCC2)cc1)c1ccc(C(=O)O)c(O)c1)S(=O)(=O)c1c(F)c(F)c(F)c(F)c1F
inactive: activation [1] 37.6% | viability [2] 114% | Potency [6] | Potency [8]
active: Potency [3] 9.34 µM | Potency [4] 6.61 µM | Potency [5] 6.61 µM | Potency [7] 26.3 µM

COC1CCC(N(C(=O)C2CCC(C)CC2)c2cc(C3=CCCCC3)sc2C(=O)O)CC1 (stereo not given)
inactive: activation [1] -11.2% | viability [2] 113% | Potency [3] | Potency [4] | Potency [5] | Potency [6] | Potency [7] | Potency [8]

CC(C)C[C@H](NC(=O)[C@H](CCc1ccccc1)NC(=O)CN1CCOCC1)C(=O)N[C@@H](Cc1ccccc1)C(=O)N[C@@H](CC(C)C)C(=O)[C@@]1(C)CO1
active: Potency [1] 110 nM and 273 nM | Potency [2] 0.0833 µM | Potency [3] 0.0209 µM | Potency [4] 0.0209 µM | Potency [5] 0.0235 µM | Potency [6] 0.0417 µM | Potency [7] 0.0525 µM | Potency [8] 0.0525 µM

OC[C@H]1O[C@@H](O[C@@H]2[C@@H](CO)O[C@](O)(CO)[C@H]2O)[C@H](O)[C@@H](O)[C@H]1O
inactive: activation [1] 10% | viability [2] 108% | Potency [3] | Potency [4] | Potency [5] | Potency [6] | Potency [7] | Potency [8]

CCC[C@H](N[C@@H](C)C(=O)N1[C@@H]2CCCC[C@H]2C[C@H]1C(=O)O)C(=O)OCC
inactive: activation [1] -22.1% | viability [2] 110% | Potency [3] | Potency [4] | Potency [5] | Potency [6] | Potency [7] | Potency [8]

COCCCN1CCC(NC(=O)c2cc(Cl)c(N)c3c2OCC3)CC1
inactive: activation [1] -6.16% | viability [2] 118% | Potency [3] | Potency [4] | Potency [5] | Potency [6] | Potency [7] | Potency [8]

NC(=O)Nc1cc(-c2ccc(CN3CCOCC3)cc2)sc1C(N)=O
active: Potency [2] 10.5 µM | Potency [3] 0.934 µM | Potency [4] 0.332 µM | Potency [5] 1.18 µM | Potency [6] 1.32 µM | Potency [7] 2.63 µM | Potency [8] 0.742 µM
inactive: activation [1] 3%

CC(=O)O[C@H]1C[C@@H]2CC[C@@H]3[C@H](CC[C@@]4(C)[C@H]3C[C@H]([N+]3(C)CCCCC3)[C@@H]4OC(C)=O)[C@@]2(C)C[C@@H]1N1CCCCC1
inactive: activation [1] 9.6% | viability [2] 116% | Potency [3] | Potency [4] | Potency [5] | Potency [6] | Potency [7] | Potency [8]

Oc1ccc(-c2ccc(-c3cc(Nc4cccc(CNC5CC5)c4)n[nH]3)cc2)c(O)c1
active: Potency [1] 43.2 µM | Potency [2] 7.42 µM | Potency [3] 1.86 µM | Potency [4] 1.18 µM | Potency [5] 3.72 µM | Potency [6] 2.35 µM | Potency [7] 2.95 µM | Potency [8] 3.72 µM

CC(C)C[C@@H](N)[C@H](O)C(=O)N[C@H](C(=O)N[C@H](C(=O)N[C@@H](CC(=O)O)C(=O)O)C(C)C)C(C)C
inactive: activation [1] -3.94% | viability [2] 110% | Potency [3] | Potency [4] | Potency [5] | Potency [6] | Potency [7] | Potency [8]

Cc1ccc2c(=O)c3cccc(CC(=O)O)c3oc2c1C
inactive: activation [1] 16.3% | viability [2] 108% | Potency [3] | Potency [4] | Potency [5] | Potency [6] | Potency [7] | Potency [8]

COC(=O)Nc1nc2ccc(Sc3ccccc3)cc2[nH]1
active: Potency [2] 1.18 µM | Potency [3] 0.742 µM | Potency [4] 0.934 µM | Potency [5] 0.525 µM | Potency [6] 0.468 µM | Potency [7] 0.468 µM | Potency [8] 0.417 µM
inactive: activation [1] -17.6% and 21.8%

c1ccc(CNc2nc(NCc3ccccc3)c3ccccc3n2)cc1
active: Potency [2] 16.6 µM | Potency [3] 18.6 µM | Potency [4] 9.34 µM | Potency [5] 9.34 µM | Potency [6] 8.33 µM | Potency [7] 9.34 µM | Potency [8] 9.34 µM
inactive: activation [1] 44.2%

Cc1nc(-c2ccc(OCC(C)C)c(C#N)c2)sc1C(=O)O
inactive: activation [1] 4.32% and -8.37% | viability [2] 109% | Potency [3] | Potency [4] | Potency [5] | Potency [6] | Potency [7] | Potency [8]

O=C(O)CSCC(=O)NC1CCSC1=O (stereo not given)
inactive: activation [1] -13.1% and -8.37% | viability [2] 95.2% | Potency [3] | Potency [4] | Potency [5] | Potency [6] | Potency [7] | Potency [8]

NC(=O)c1cnc(N[C@@H]2CCCC[C@@H]2N)nc1Nc1cccc(-n2nccn2)c1
active: Potency [1] 34.3 µM | Potency [2] 23.5 µM | Potency [3] 16.6 µM | Potency [4] 3.32 µM | Potency [5] 14.8 µM | Potency [6] 8.33 µM | Potency [7] 16.6 µM | Potency [8] 18.6 µM

COC[C@H](NC(=O)c1cnc(C)s1)C(=O)N[C@@H](COC)C(=O)N[C@@H](Cc1ccccc1)C(=O)[C@@]1(C)CO1
active: Potency [1] 17.2 µM | Potency [2] 0.166 µM | Potency [3] 0.0934 µM | Potency [4] 0.0833 µM | Potency [5] 0.0934 µM | Potency [6] 0.132 µM | Potency [7] 0.186 µM | Potency [8] 0.332 µM

COc1cc(C(=O)NS(=O)(=O)c2ccccc2C)ccc1Cc1cn(C)c2ccc(NC(=O)OC3CCCC3)cc12
inactive: activation [1] 105% | viability [2] 119% | Potency [3] | Potency [4] | Potency [5] | Potency [6] | Potency [7] | Potency [8]

CCOC(=O)C=C[C@H](C[C@@H]1CCNC1=O)NC(=O)[C@@H](CC(=O)[C@@H](NC(=O)c1cc(C)on1)C(C)C)Cc1ccc(F)cc1
inactive: activation [1] 17.3% | viability [2] 120% | Potency [3] | Potency [4] | Potency [5] | Potency [6] | Potency [7] | Potency [8]

CC(=O)OCCN1C(=O)c2c(C)nc3ccc(S(=O)(=O)N4CCOCC4)cc3c2C1=O
inactive: activation [1] 22.9% | viability [2] 121% | Potency [3] | Potency [4] | Potency [5] | Potency [6] | Potency [7] | Potency [8]

O=C(O)c1cn(C2CC2)c2cc(N3CCNCC3)c(F)cc2c1=O
inactive: activation [1] 6.67% | viability [2] 109% | viability (% of control) [3] 109% [at 8.46 µM] | viability, % of control [4] 112% [at 8.46 µM] | viability (% of control) [5] 97.3% [at 8.46 µM] | viability (% of control) [6] 101% [at 8.46 µM] | viability (% of control) [7] 102% [at 8.46 µM] | viability (% of control) [8] 113% [at 8.46 µM]

Cc1ccc(S(=O)(=O)OCC(=O)Nc2ccc(C(=O)O)c(O)c2)cc1
inactive: activation [1] 22.5% | viability [2] 117% | Potency [3] | Potency [4] | Potency [5] | Potency [6] | Potency [7] | Potency [8]

COc1ccc(CCN(C)CCCOc2ccc(S(=O)(=O)c3[nH]c4ccccc4c3C(C)C)cc2)cc1OC
active: Potency [2] 26.3 µM | Potency [3] 16.6 µM | Potency [4] 11.8 µM | Potency [5] 18.6 µM | Potency [6] 14.8 µM | Potency [7] 18.6 µM | Potency [8] 14.8 µM
inactive: activation [1] -2.61%

Nc1ccn(C[C@@H](CO)OCP(=O)(O)O)c(=O)n1
inactive: activation [1] -2.13% | viability [2] 113% | viability (% of control) [3] 113% [at 8.46 µM] | viability, % of control [4] 126% [at 8.46 µM] | viability (% of control) [5] 82.3% [at 8.46 µM] | viability (% of control) [6] 104% [at 8.46 µM] | viability (% of control) [7] 91.5% [at 8.46 µM] | viability (% of control) [8] 105% [at 8.46 µM]

CS(=O)(=O)OCCCCOS(C)(=O)=O
inactive: activation [1] -9.57% | viability [2] 114% | Potency [3] | Potency [4] | Potency [5] | Potency [6] | Potency [7] | Potency [8]

CC1(C)CCC2=C(O1)c1ccccc1C(=O)C2=O
active: Potency [2] 18.6 µM | Potency [3] 18.6 µM | Potency [4] 18.6 µM | Potency [5] 16.6 µM | Potency [6] 9.34 µM | Potency [7] 7.42 µM | Potency [8] 26.3 µM
inactive: activation [1] -0.948%

CC(=O)O[C@H]1C[C@@H]2CC[C@H]3[C@H]4C[C@H]([N+]5(C)CCCCC5)[C@@H](OC(C)=O)[C@@]4(C)CC[C@@H]3[C@@]2(C)C[C@H]1[N+]1(C)CCCCC1
inactive: activation [1] 5.41% | viability [2] 114% | Potency [3] | Potency [4] | Potency [5] | Potency [6] | Potency [7] | Potency [8]
